Shiga inhibitor: blocks Shiga toxin action in Vero cells; AID 2315; Vero cells, Shiga toxin protein synthesis inhibition reporter; 9.2% of 290,000 active; inhibition, % at 38.7 µM; in the data active = inhibition mostly above about 28%, no sharp cut-off; inactive = mostly below about 43%
HCMV inh: blocks human cytomegalovirus replication; activity change, negative = inhibition, % at 57.5 µM; HFF cells, HCMV-luciferase reporter, 72 h; active compounds read low; 4.5% of 410,000 active; in the data active = activity change below about -60%; inconclusive = no clear call, values can overlap the other calls; inactive = above about -39%
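Human foreskin fibroblasts infected with luciferase-reporter HCMV at MOI 1 PFU/cell, compounds at two doses. Luciferase measured 72 h post infection; normalized to buffer-only basal and Salinomycin (10uM) controls.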
HCV inh: HCV inhibition; Huh7.5.1 HCVcc-Cre infection, luciferase reporter, 44 h; Potency, µM (doses to about 41.8 µM), hits mostly inhibitors; 3.4% of 340,000 active; AID 651820
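After 44 h co-culture of compound, cells and HCVcc-Cre (~0.5 moi), substrate is added for 15 min at room temperature and luciferase measured over 15 sec. Cells were seeded at 1,000/well and pre-cultured 4 h.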
Pf growth 48h: inhibits P. falciparum growth in the first generation, 48 h; P. falciparum luciferase growth in erythrocytes, 48 h; Potency, µM (series often up to 28.7 µM), actives largely listed as inhibitors; 5.9% of 310,000 active; AID 504832
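A one-generation exposure of luciferase-tagged malaria parasites in RPMI 1640/Albumax erythrocyte culture, 37 C and 5% CO2. Inhibition is inferred from decreased luminescence after adding detection reagent.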
Cycloheximide cs: counter-screen hit for Shiga toxin inhibitors, cycloheximide; max response, %; 12% of 300,000 active; cell reporter, cycloheximide protein synthesis inhibition counterscreen; in the data active = max response mostly above about 13%, no sharp cut-off; inactive = mostly below about 14%; note: read at 38.3 µM for the half of the compounds with a filed dose
Pf growth 96h: P. falciparum growth inhibition at 96 hour, primary screen for plastid delayed-death inhibitors | P. falciparum luciferase reporter growth, 96 h | Potency, µM (series often up to 28.7 µM), most hits filed as inhibitors | 6.9% of 320,000 active | AID 504834
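Two-generation exposure (96 h) targets delayed-death phenotype. Reporter parasites carrying integrated firefly luciferase, in red cells at 2% hematocrit and 0.05% parasitemia final, kept at 37 C, 5% CO2; luminescence loss indicates inhibition.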
Hits are given with their value; 0 = inactive; ? = inconclusive; - = no result given; [ ] = remark or other dose. Most compounds without a hit are left out; they make up all but 21% or so of the library. Unless noted, calls come from the whole dose curve; as a rule, active = well fitted inhibition curve with a large enough effect; inconclusive = small, poorly fitted or top-dose-only effect, or another doubt; inactive = no such curve, though single readings can be large or run the other way.

SMILES | Shiga inhibitor | HCMV inh | HCV inh | Pf growth 48h | Cycloheximide cs | Pf growth 96h
Cc1ccc([N+](=O)[O-])cc1N/C=C1\CCc2ccccc2C1=O | 52.4 | 0 | 0 | 0 | 12.7 | ?
COc1ccc(C)cc1NC(=O)CSCc1cc(=O)n2c(C)csc2n1 | - | 0 | 0 | 0 | - | 0
COc1ccc(-c2cc(C(=O)O)c3ccccc3n2)c(OC)c1 | 0 | 0 | 0 | 0 | 0 | 0
COC(=O)c1ccc(Oc2ccc(C(F)(F)F)cn2)cc1 | 45 | 0 | 0 | 0 | 28 | 0
COc1ccccc1N1CCN(C(=O)COc2cc(C)cc3oc(=O)cc(C)c23)CC1 | 0 | 0 | 8.9µM | 0 | 0 | ?
CCO[C@@H]1OC(C(=O)O)=C[C@H](C2CC2)[C@H]1CCCO | 0 | 0 | 0 | 0 | 0 | 0
O=C(c1ccccc1)c1coc2ccc(O)c(CN3CCOCC3)c12 | 0 | 0 | 0 | ? | 0 | 0
COc1ccc(Cn2c(=O)[nH]c3cc(C(=O)N4CCN(c5ccccc5OC)CC4)ccc3c2=O)cc1 | 0 | - | 10µM | 3.3µM | 0 | 0
O=C1CCCC2=C1C(c1ccc(O)c(O)c1)Nc1ccc3ccccc3c12 (stereo not drawn) | - | 0 | 0 | - | - | -
COc1cccc(Oc2cn[nH]c2-c2ccc(OCC(=O)NN)cc2O)c1 | 0 | 0 | 0 | ? | 0 | ?
Cc1ncsc1C(=O)NCc1ccc(N2CCCC2=O)cc1 | 0 | 0 | - | - | 0 | 4.7µM
O=C(CN1CCN(c2ccccn2)CC1)Nc1ccc(F)cc1F | 50 | 0 | 0 | 0 | 20 | 0
Cc1ccccc1OCCC(=O)Nc1ccc(F)c(Cl)c1 | 0 | 0 | 0 | 0 | 0 | 0
Cc1ccc(C(=O)C(NC(=O)c2ccco2)N2CCOCC2)cc1 (stereo not drawn) | 53.1 | 0 | 0 | 0 | 39.5 | 0
COC(=O)C1CN(C(=O)C(C)Oc2ccc(F)cc2)c2ccccc2O1 (stereo not drawn) | 0 | 0 | 0 | 0 | 0 | ?
CC(C)(C)OC(=O)N1CCN(C(=O)c2[nH]cnc2C(=O)N[C@@H](Cc2ccccc2)C(=O)OCc2ccccc2)CC1 | 0 | ? | 0 | ? | 0 | ?
COc1cc2c(c(OC)c1OC)-c1c(cc3c(c1OC)OCO3)[C@@H](OC(C)=O)[C@H](C)[C@H](C)C2 | 0 | 0 | 0 | 13µM | 0 | 10µM
C=CCNC(=O)/C(C#N)=C/c1ccccc1OCc1ccc(C(=O)OC)cc1 | 0 | 0 | 0 | 0 | 0 | 0
O=C(O)CCc1ccc(-c2ccccc2)n1-c1cccc(O)c1 | 54 | 0 | 0 | 0 | 23 | 0
CCOC(=O)c1cnc2c(C(F)(F)F)cccc2c1Nc1cccc(C(=O)OC)c1 | - | 0 | - | - | - | -
COc1ccc2c(c1)c1c(c(=O)n(-c3cccc(Cl)c3)c(=O)n1C)n2C | - | 0 | - | - | - | -
Cc1ccc(C(=O)Nc2ccc(C(=O)N/N=C/c3ccncc3)cc2)cc1 | 0 | - | - | 0 | 0 | 0
COc1ccc(OC)c([C@@H]2Nc3ccc(C(=O)O)cc3[C@@H]3C=CC[C@@H]32)c1 | - | 0 | - | - | - | -
O=C(Nc1ccc(-c2cn3ccccc3n2)cc1)c1ccc(Cl)cc1 | 0 | 0 | 0 | 0 | 0 | ?
N#Cc1c(NC(=O)CSc2ncn[nH]2)sc2c1CCCCC2 | 0 | -63.7 | ? | 9.28µM | 0 | -
SMILES | Shiga inhibitor | HCMV inh | HCV inh | Pf growth 48h | Cycloheximide cs | Pf growth 96h
C=CC[C@@H](CC(=O)N(CCO)Cc1ccccc1)C(=O)N[C@@H](C)COC(=O)[C@@H](CC=C)Cc1ccc(F)cc1 | - | 0 | ? | - | - | -
O=C(NCc1cn2ccccc2n1)C1CCC(=O)N(Cc2ccccc2F)C1 (stereo not drawn) | 0 | ? | 0 | 0 | 0 | 0
COc1cccc(NC(=O)Nc2ccccc2C(N)=O)c1 | 0 | 0 | 0 | 0 | 27 | 0
O=C(CSc1nc2ccccc2c(=O)n1CCCO)NCc1ccccc1 | 0 | 0 | 0 | 0 | 0 | 0
Nc1nc(Nc2cccc(F)c2)nc2ccccc12 | 105 | 0 | 0 | ? | 29 | 0
c1ccc2c(-c3csc(-c4ccncc4)n3)c[nH]c2c1 | 96 | 0 | ? | 0 | 45 | ?
Cc1cccc(Nc2n[nH]c(C)c2[N+](=O)[O-])c1 | 107 | 0 | 0 | 0 | 63 | 0
Cc1noc(C)c1S(=O)(=O)Nc1ccc(C(C)C)cc1 | 0 | 0 | 0 | 0 | 0 | ?
COC(=O)c1ccc(/C=C/c2c(-c3ccc(OC)cc3)oc3ccc(N4CCOCC4)cc23)cc1 | 0 | 0 | 0 | ? | 0 | 3.7µM
Cc1cccc(Nc2ccc([N+](=O)[O-])cn2)c1 | 63.4 | 0 | 0 | ? | 25.5 | 0
CCOC(=O)c1c(S(=O)(=O)NCC(=O)N(C)c2ccc(C)cc2)c(C)n(C)c1C | - | 0 | - | - | - | -
Cc1ccc(S(=O)(=O)N2CCCCC2)cc1NC(=O)c1ccco1 | - | 0 | - | - | - | -
Cc1cccc(N(C)C(=O)Cn2c(=O)oc3cc(S(=O)(=O)N4CCCCC4)ccc32)c1 | - | 0 | - | - | - | -
Cc1cccc(-c2cc(NC(=O)COc3ccccc3F)n(-c3ccccc3)n2)c1 | - | 0 | - | - | - | -
O=C(CN1CCN(C(=O)c2ccco2)CC1)Nc1ccc(F)cc1F | 36 | 0 | 0 | 0 | 24 | ?
O=C(NC1CCCc2ccccc21)c1cn2ccccc2n1 (stereo not drawn) | 0 | 0 | ? | 0 | 19 | 0
COc1ccc(/C=N/NC(=O)NC23CC4CC(CC(C4)C2)C3)c(OC)c1 | 0 | 0 | ? | 8.3µM | 0 | ?
Cc1ccc(NC(=O)Nc2ccc(C(=O)N3CCOCC3)cc2)cc1 | 0 | 0 | 0 | 0 | 0 | -
C/C(=N/NC(=O)c1ccncc1)c1ccc(NC(=O)c2ccc(Cl)cc2Cl)cc1 | 0 | 0 | 0 | 0 | 63 | 0
NS(=O)(=O)c1cccc(NC(=O)c2ccc(NS(=O)(=O)c3cccc([N+](=O)[O-])c3)cc2)c1 | - | -75 | 0 | - | - | -
COc1cc2c(cc1OC)-c1cc3ccc4c(c3c[n+]1CC2)OCO4 | 0 | 0 | 0 | 1.04µM | 0 | 0.147µM
O=C(c1ccoc1)N1CCN(c2cc(-c3cccc(F)c3)nc3cc(-c4cccc(Cl)c4)nn23)CC1 | - | -82 | - | - | - | -
N#Cc1cccnc1N1CCN(C(C(=O)NC2CCCC2)c2ccc(F)cc2)CC1 (stereo not drawn) | - | 0 | - | - | - | -
Cc1ccc(C(=O)Nc2nc3ccccc3[nH]2)cc1 | 0 | -84 | 0 | 0 | 0 | 0
Cc1[nH]nc(NNC(=O)c2ccccc2)c1[N+](=O)[O-] | 0 | 0 | 0 | 0 | 0 | 0
COc1ccc(S(=O)(=O)N2CCC(C(=O)NC3CC3)CC2)cc1OC | 0 | 0 | 0 | 0 | 0 | 0
COc1ccc(-c2csc(NC(=O)/C(N=Nc3ccccc3)=C(\C)O)n2)cc1 | 0 | - | - | 0 | 0 | 0
CCN(CC)c1ccc(NC(=O)C(C)C)cc1 | 0 | 0 | 0 | 0 | 0 | 0
COc1ccccc1N1CCN(S(=O)(=O)CCNC(=O)C2CCCCC2)CC1 | - | 0 | 0 | 0 | - | 0
COc1ccccc1N(C(=O)CCl)c1cn(C(C)=O)c2ccccc12 | 0 | -96.6 | ? | ? | 0 | ?
